35 molecules from PubChem BioAssay can be followed below.

SMILES strings stand for the structures. Values without a mark were called inactive.

A short description of this test: ATP-based viability of Huh7 replicon cells – cell-based, CellTiter-Glo luminescence, basal, 48 h, cytotoxicity control for HCV replication inhibitor project, primary screen (AID 1143).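 Also: Huh7 hepatoma cells carrying a hepatitis C replication reporter with no stimulus; test concentration not given here.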 The following applies: higher = more signal, called active from +8 up or from −8 down. On the technique in general: Replicon systems follow genome replication, usually without infectious particles.
On to `O=C1O[C@H](c2ccccc2)[C@H](c2ccccc2)N2[C@H]1[C@@H](C(=O)NC[C@H](O)c1ccccc1)[C@]1(C(=O)Nc3ccc(C#CC4(O)CCCCCC4)cc31)[C@H]2c1ccccc1OCCO`, for which the z-score is -5.52.

On to `O=C1OCCC=C[C@H]2OC34C=CCN(c5ccc6ccccc6c5)C(=O)[C@H]3N(CCCCCCO)C(=O)[C@@H]4C12` (stereo not given in full), for which the z-score was -0.211. With `COC(=O)C(CC#Cc1ccc2c(c1)[C@]1(C(=O)N2)[C@H](C(=O)N2CCCCCCC2)[C@H]2C(=O)O[C@H](c3ccccc3)[C@H](c3ccccc3)N2[C@@H]1c1ccccc1OCCO)C(=O)OC` the figure was -3.54; with `[N-]=[N+]=Nc1ccccc1[C@@H]1OC(c2ccc(OCCCO)cc2)=N[C@]1(CCS(=O)(=O)c1ccccc1)C(=O)N1CCCCC1`, -2.42. Consider `CCOC(=O)C[C@H]1[C@H](OC(=O)c2cc3ccccc3oc2=O)[C@@H](NC(=O)c2ccc3ccccc3c2)c2cc(OCCCO)ccc2N1C(=O)c1ccccc1`, for which the z-score is -3.04. In the case of `COCCOC(=O)N1C(=O)[C@@]2(c3cc(C#CCCO)ccc31)[C@H](c1ccc(O)cc1)N1[C@H](c3ccccc3)[C@H](c3ccccc3)OC(=O)[C@H]1[C@@H]2C(=O)N1CCCCCCC1`, the z-score is -0.883. With `O=[N+]([O-])c1ccc(C[n+]2ccc(CCCO)cc2)o1` the figure was -1.22; with `COCCn1c(C(=O)N2CCCC2)cc2c1C[C@H]1CN(C(=O)c3ccccc3)[C@@](Cc3ccc(OC)cc3)(C(=O)OC)[C@@H]21`, -1.54.

With `O=C1c2ccccc2[C@](Cc2ccccc2I)(C(=O)O)[C@H](c2ccc(CO)cc2)N1Cc1ccccc1C(F)(F)F`, the z-score was -1.17. With `COc1ccc(C#Cc2ccc3c(c2)[C@]2(C(=O)N3)[C@H](C(=O)N3CCN(c4ncccn4)CC3)[C@H]3C(=O)O[C@H](c4ccccc4)[C@H](c4ccccc4)N3[C@@H]2c2ccc(O)cc2)cc1`, the z-score was -0.629. Take `Oc1ccc2cc[n+](Cc3cccc(OC(F)(F)F)c3)cc2c1`: the z-score is 0.202.

For the molecule `O=C1[C@H]2C=C(Br)[C@H](C[C@@H]2OCCOCCO)[C@@]12CO2`, the z-score is 0.808. With `CC(c1ccccc1)C(O)C1C=CC2C(=O)N(Cc3ccccc3)C(=O)C2N1n1cnnc1` (stereo not given) the figure was -0.0357; with `COCCCNC(=O)[C@@]1(C)c2ccccc2C(=O)N(Cc2ccccc2)[C@H]1c1ccc(CO)cc1`, -4.52; with `NC(=O)NCC#Cc1ccc2c(c1)[C@]1(C(=O)N2)[C@H](c2ccc(O)cc2)N2[C@H](c3ccccc3)[C@H](c3ccccc3)OC(=O)[C@H]2[C@@H]1C(=O)N1CCN(c2ncccn2)CC1`, 0.449. In the case of `C=C[C@H](C)[C@H](OC(=O)Nc1ccc(OC)cc1)c1ccc(O)c2ccccc12`, the z-score was -3.55. For `COCC1C2CC[C@H]3C(OCc4ccc(F)cc4C(F)(F)F)OC[C@]4(C)[C@H]3C2=C(CN4C(=O)OC(C)(C)C)[C@H](C)C1COC` (stereo not given in full), the z-score is -1.84. In the case of `C=CCN1C(=O)[C@]2(Cc3ccccc31)N=C(c1ccc(OCCCO)cc1)O[C@@H]2c1ccccc1`, the z-score was -3.54. On to `[N-]=[N+]=NCc1ccccc1[C@@H]1OC(c2ccc(OCCCO)cc2)=N[C@]1(Cc1ccccc1)C(=O)O`, for which the z-score was -0.354. `O=C(NCCN1CCOCC1)[C@@H]1c2ccccc2C(=O)N(Cc2cc(F)cc(C(F)(F)F)c2)[C@H]1c1ccc(CO)cc1`: the z-score was -0.269. Take `O=c1cccc(-c2ccccc2)o1`: the z-score was 0.423. With `O=C1O[C@@H](c2ccccc2)[C@@H](c2ccccc2)N2[C@@H](c3ccc(O)cc3)[C@]3(C(=O)Nc4ccccc43)[C@@H](C(=O)N3CCCCCCC3)[C@H]12` the figure was -2.61; with `Cc1ccccc1/C=C/C=O`, -0.042; with `COc1ccc([Si](C)(C)[C@H]2[C@H](CC(=O)N3Cc4ccccc4C[C@H]3CO)O[C@@]3(C(=O)N(Cc4cccc(I)c4)c4ccccc43)[C@@H]2C)cc1`, -4.1. With `C=C(/C(=C/C[C@@H](OC(C)=O)c1ccc(CO)o1)c1cnc2ccccc2c1)C(C)C` the figure was -0.136; with `[N-]=[N+]=NCc1ccccc1[C@@H]1OC(c2ccc(OCCCO)cc2)=N[C@]1(Cc1ccccc1N=[N+]=[N-])C(N)=O`, -1.91. With `C=CCOC(=O)[C@H]1[C@@H]2C(=O)O[C@@H](c3ccccc3)[C@@H](c3ccccc3)N2[C@@H](c2ccc(OCCOC(=O)[C@H]3C[C@H]4C(=O)N[C@@H](CCCC[N+](C)(C)C)C(=O)N4[C@H]3c3ccc(O)cc3)cc2)[C@]12C(=O)Nc1ccccc12` the figure was -0.236; with `CC1CC/C=C\[C@H]2OC34C=CCN(Cn5nnc6ccccc65)C(=O)[C@H]3N(CCCO)C(=O)[C@@H]4C2C(=O)O1` (stereo not given in full), -0.382.

`Cc1cc(C)c(C(O)C2C=CC3C(=O)NC(=O)C3N2Nc2ccccn2)c(C)c1` (stereo not given): the z-score is 0.882.

Take `C=C[C@@H](C)[C@@H](OC(=O)Nc1ccc(OC)cc1)c1ccc(O)c2ccccc12`: the z-score is -5.48. With `[N-]=[N+]=NCc1ccccc1[C@H]1OC(c2ccc(OCCCO)cc2)=N[C@@]1(Cc1ccccc1)C(=O)NCC(O)CO` (stereo not given in full) the figure was -2.11. The value for `C=CC[C@]1(C(=O)O)N=C(c2ccc(OCCCO)cc2)O[C@H]1c1ccccc1CN=[N+]=[N-]` was 0.101; that for `NC(=O)[C@@]1(CCS(=O)(=O)c2ccccc2)N=C(c2ccc(OCCCO)cc2)O[C@H]1c1ccccc1` was -5.04. Take `C=C(CCCC)/C(=C/C[C@H](OC(C)=O)c1ccc(CO)o1)c1cc(C(=O)OC)ccc1OC`: the z-score was -3.43. With `O=C1O[C@@H](c2ccccc2)[C@@H](c2ccccc2)N2[C@@H](c3ccc(O)cc3)[C@]3(C(=O)Nc4ccccc43)[C@@H](C(=O)NC[C@H](O)c3ccccc3)[C@H]12` the figure was -2.34.
